# Measured values as given in PubChem BioAssay (Tox21).
# Values without a mark were called inactive. Results filed as inconclusive are left out. Entries that show only a call come without a potency. Active and inactive are the calls of the source. Unless noted, calls follow the shape of the dose curve; as a rule, active = well fitted curve in the direction sought with a large enough effect in the repeat runs; inconclusive = weak or mixed curves; inactive = no such curve, though single readings can be large; an effect the other way counts as inactive or inconclusive.
# Tests used:
# [1] = biological target: Thyrotropin receptor (Homo sapiens) (UniProt P16473); experiment: qHTS assay to identify small molecule agonists of the thyroid stimulating hormone receptor (TSHR) signaling pathway (AID 1224843; calls by dose curve; also: nearly all actives have a fitted effect of over 45% in size)
# Chain of Thyrotropin receptor (Homo sapiens) (P16473 whole entry, looked up): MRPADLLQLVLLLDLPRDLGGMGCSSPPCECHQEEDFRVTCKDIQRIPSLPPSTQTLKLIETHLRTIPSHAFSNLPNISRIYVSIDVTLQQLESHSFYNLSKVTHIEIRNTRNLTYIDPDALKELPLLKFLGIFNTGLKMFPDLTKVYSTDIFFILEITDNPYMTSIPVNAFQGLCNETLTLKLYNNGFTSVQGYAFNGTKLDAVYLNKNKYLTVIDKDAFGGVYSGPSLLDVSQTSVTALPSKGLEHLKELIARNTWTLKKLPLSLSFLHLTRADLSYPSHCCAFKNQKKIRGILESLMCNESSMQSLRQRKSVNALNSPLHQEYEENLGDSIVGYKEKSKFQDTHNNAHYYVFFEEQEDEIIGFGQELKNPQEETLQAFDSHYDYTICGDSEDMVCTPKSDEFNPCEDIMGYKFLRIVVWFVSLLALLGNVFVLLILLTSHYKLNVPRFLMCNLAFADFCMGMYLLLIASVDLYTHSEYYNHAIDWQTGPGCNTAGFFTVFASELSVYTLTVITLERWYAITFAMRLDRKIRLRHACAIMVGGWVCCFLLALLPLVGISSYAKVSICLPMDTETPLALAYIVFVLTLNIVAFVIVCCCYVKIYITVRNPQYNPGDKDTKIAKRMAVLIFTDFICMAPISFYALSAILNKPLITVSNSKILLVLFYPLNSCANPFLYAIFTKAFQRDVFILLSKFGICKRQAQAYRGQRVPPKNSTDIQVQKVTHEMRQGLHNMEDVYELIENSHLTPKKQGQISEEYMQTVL
# Method in brief: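 Cell line HEK293 with TSHR; density 800/well. Exposure 30 min RT. Readout HTRF cAMP (cAMP-d2/anti-cAMP-cryptate), 1 h RT before reading.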
# [2] = qHTS assay to identify small molecule agonists of the hypoxia (HIF-1) signaling pathway - cell viability counter screen (AID 1224844; calls by dose curve; also: nearly all actives have a fitted effect of over 50% in size; also: potency is read from the fitted curve at half-maximal effect)
# Method in brief: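 HRE-bla ME-180 cells in medium with 0.5% dialyzed FBS were preincubated 5 hrs at 37C, exposed to compounds for 17 hrs, then viability was read as CellTiter-Glo luminescence after 30 min at room temperature, in the reporter wells.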
# [3] = qHTS assay to identify small molecule agonists of H2AX (AID 1224845; active = well fitted activation curve with a large enough effect in the signal ratio in the repeat runs, not every such curve was filed as active; the % refers to the signal ratio)
# Method in brief: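 Wild-type CHO-K1 cells plated overnight, then exposed 3 hr at 37C to compounds at 15 concentrations (0.76% DMSO). Lysed, then HTRF anti-pH2AX(S139)-cryptate/anti-H2AX-d2 detection after 24 hr at room temperature; emissions 665 and 620 nm.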
# [4] = qHTS assay to identify small molecule agonists of H2AX - cell viability counter screen (AID 1224847; calls by dose curve; also: top concentration of the series differs between compounds; nearly all actives have a fitted effect of over 30% in size)
# Method in brief: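 Wild-type CHO-K1 cells (10% FBS medium) were plated overnight at 37C, exposed to compounds at 15 concentrations for 3 hr at 37C (0.76% DMSO final), and viability was read as CellTiter-Glo luminescence after 30 min at room temperature.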
# [5] = qHTS assay to identify small molecule antagonists of the estrogen related receptor (ERR) signaling pathway from Tox21 library (AID 1224848); also: nearly all actives have a fitted effect of over 50% in size
# Method in brief: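 Screening used an ERR reporter line supplied by NTP, exposed for 18 h at 37 C to library compounds delivered in DMSO. Signal was luciferase luminescence developed with ONE-Glo at room temperature for 30 min.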
# [6] = qHTS assay to identify small molecule agonists of the estrogen related receptor (ERR) signaling pathway from Tox21 library (AID 1224849; calls by dose curve; also: nearly all actives have a fitted effect of over 15% in size); settings: ERR reporter cell line, ONE-Glo luciferase, 18 h; at 92.4 µM (top of the series) unless noted
# Method in brief: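 ERR reporter cell line (NTP) seeded, rested 6 h at 37 C/5% CO2, then pinned with Tox21 compounds in DMSO. After 18 h at 37 C, ONE-Glo luciferase luminescence was read following 30 min at room temperature.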
# [7] = qHTS RealTime-Glo MT Cell Viability Assay in HepG2 cells - 24 hour (AID 1224867); also: nearly all actives have a fitted effect of over 50% in size; also: potency is read from the fitted curve at half-maximal effect
# Method in brief: (§1)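 Luminescence read-out: viable HepG2 cells reduce a prosubstrate to a NanoLuc substrate, giving a signal proportional to live cell number. Reads taken at 0, 8, 16, 24, 32 and 40 h of compound exposure at 37 C.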
# [8] = qHTS RealTime-Glo MT Cell Viability Assay in HEK293 cells - 32 hour (AID 1224868); also: nearly all actives have a fitted effect of over 50% in size; also: potency is read from the fitted curve at half-maximal effect
# Method in brief: (§2)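 Nonlytic real-time viability readout: viable cells convert prosubstrate to NanoLuc substrate, giving luminescence proportional to live cell number. HEK293, 600 cells/well, compound added after 5 h, continuous culture at 37 C.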
# [9] = qHTS RealTime-Glo MT Cell Viability Assay in HepG2 cells - 40 hour (AID 1224870); also: nearly all actives have a fitted effect of over 50% in size
# Method in brief: (§3)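 HepG2 cells mixed with RealTime-Glo MT reagents (NanoLuc plus cell-permeant prosubstrate) were seeded at 600 cells/well, incubated 5 h at 37 C/5% CO2, then pinned with compounds in DMSO; nonlytic luminescence tracked viability during 40 h treatment.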
# [10] = A CellTox Green Cytotoxicity Assay to monitor cytotoxicity in HEK293 cells - 40 hour (AID 1224871); also: nearly all actives have a fitted effect of over 45% in size; also: potency is read from the fitted curve at half-maximal effect
# Method in brief: (§4)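 HEK293 cells premixed with CellTox Green dye were seeded at 600 cells/well and left 5 h at 37 C/5% CO2 before pin transfer of 23 nL compound in DMSO. Fluorescence from dye bound to dead-cell DNA was read during 40 h treatment.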
# [11] = qHTS RealTime-Glo MT Cell Viability Assay in HEK293 cells - 16 hour (AID 1224872); also: nearly all actives have a fitted effect of over 50% in size; also: potency is read from the fitted curve at half-maximal effect
# Method in brief: as §2
# [12] = qHTS RealTime-Glo MT Cell Viability Assay in HepG2 cells - 8 hour (AID 1224873); also: nearly all actives have a fitted effect of over 55% in size; also: potency is read from the fitted curve at half-maximal effect
# Method in brief: as §3
# [13] = qHTS RealTime-Glo MT Cell Viability Assay in HEK293 cells - 40 hour (AID 1224874); settings: RealTime-Glo luminescence; max response: active compounds read low; also: nearly all actives have a fitted effect of over 50% in size; also: potency is read from the fitted curve at half-maximal effect
# Method in brief: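 HEK293 cells mixed with RealTime-Glo reagents (NanoLuc plus cell-permeant prosubstrate) at 600 cells/well, preincubated 5 h at 37 C/5% CO2, then given 23 nL compound in DMSO. Nonlytic luminescence from viable cells was read at 0, 8, 16, 24, 32 and 40 h.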
# [14] = A CellTox Green Cytotoxicity Assay to monitor cytotoxicity in HEK293 cells - 24 hour (AID 1224875); also: nearly all actives have a fitted effect of over 45% in size; also: potency is read from the fitted curve at half-maximal effect
# Method in brief: as §4
# [15] = qHTS RealTime-Glo MT Cell Viability Assay in HepG2 cells - 32 hour (AID 1224877); also: nearly all actives have a fitted effect of over 55% in size; also: potency is read from the fitted curve at half-maximal effect
# Method in brief: as §1
# [16] = A CellTox Green Cytotoxicity Assay to monitor cytotoxicity in HepG2 cells - 24 hour (AID 1224878); also: nearly all actives have a fitted effect of over 45% in size; also: potency is read from the fitted curve at half-maximal effect
# Method in brief: (§5)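 HepG2 cells were seeded together with the CellTox Green dye at 600 cells/well, left 5 h at 37 C/5% CO2, then given compounds in DMSO. Fluorescence from dye bound to dead-cell DNA was read repeatedly over 40 h of treatment at 37 C.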
# [17] = A CellTox Green Cytotoxicity Assay to monitor cytotoxicity in HepG2 cells - 40 hour (AID 1224879); also: nearly all actives have a fitted effect of over 40% in size; also: potency is read from the fitted curve at half-maximal effect
# Method in brief: as §5
# [18] = A CellTox Green Cytotoxicity Assay to monitor cytotoxicity in HEK293 cells - 0 hour (AID 1224869); also: nearly all actives have a fitted effect of over 50% in size
# Method in brief: as §4
# [19] = A CellTox Green Cytotoxicity Assay to monitor cytotoxicity in HepG2 cells - 16 hour (AID 1224876); also: nearly all actives have a fitted effect of over 45% in size
# Method in brief: as §5
# [20] = qHTS assay to identify small molecule agonists of the hypoxia (HIF-1) signaling pathway (AID 1224846; active = well fitted activation curve with a large enough effect in the signal ratio in the repeat runs, not every such curve was filed as active; the % refers to the signal ratio)
# Method in brief: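 HRE-bla ME-180 cells (beta-lactamase reporter under hypoxia response element) were plated at 2,000 cells/well in medium with 0.5% dialyzed FBS, rested 5 hrs, then given compounds in DMSO for 17 hrs at 37C, 5% CO2. Reporter induction was read with CCF4-AM FRET substrate.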
compound,measurement,setting,value
COc1cc(NC(C)CCCN)c2ncccc2c1 (stereo unspecified),Potency,[1],inactive
same,Potency,[2],inactive
same,Potency,[3],inactive
same,Potency,[4],inactive
same,Potency,[5],inactive
same,"activity change, positive = activation",[6],-9.72% [at 42.5 µM]
same,Potency,[7],inactive
same,Potency,[8],inactive
same,Potency,[9],inactive
same,Potency,[10],inactive
same,Potency,[11],inactive
same,Potency,[12],inactive
same,max response,[13],-12.5%
same,Potency,[14],inactive
same,Potency,[15],inactive
same,Potency,[16],inactive
same,Potency,[17],inactive
CC12CC3CC(C)(C1)CC(N)(C3)C2,Potency,[1],inactive
same,Potency,[2],inactive
same,Potency,[3],inactive
same,Potency,[4],inactive
same,Potency,[5],inactive
same,"activity change, positive = activation",[6],-0.576% [at 42.5 µM]
same,Potency,[7],inactive
same,Potency,[8],inactive
same,Potency,[18],inactive
same,Potency,[10],inactive
same,Potency,[11],inactive
same,Potency,[12],inactive
same,max response,[13],3.93%
same,Potency,[14],inactive
same,Potency,[19],inactive
same,Potency,[15],inactive
same,Potency,[16],inactive
same,Potency,[17],inactive
O=C(O)c1cccc(Oc2ccccc2)c1,Potency,[1],inactive
same,Potency,[2],inactive
same,Potency,[3],inactive
same,outcome,[20],inactive
same,Potency,[5],inactive
same,"activity change, positive = activation",[6],-1.12%
same,Potency,[7],inactive
same,Potency,[8],inactive
same,Potency,[18],inactive
same,Potency,[9],inactive
same,Potency,[11],inactive
same,Potency,[12],inactive
same,max response,[13],-1.97%
same,Potency,[14],inactive
same,Potency,[19],inactive
same,Potency,[15],inactive
same,Potency,[16],inactive
same,Potency,[17],inactive
COc1ccc(-n2nc(C(F)F)cc2-c2ccc(S(C)=O)cc2)cc1 (stereo unspecified),Potency,[1],inactive
same,Potency,[2],inactive
same,Potency,[3],inactive
same,Potency,[4],inactive
same,Potency,[7],inactive
same,Potency,[8],inactive
same,Potency,[9],inactive
same,Potency,[10],inactive
same,Potency,[11],inactive
same,Potency,[12],inactive
same,max response,[13],-24.7%
same,Potency,[14],inactive
same,Potency,[15],inactive
O=C1OC[C@H](Cc2cccc(O)c2)[C@H]1Cc1cccc(O)c1,Potency,[1],inactive
same,Potency,[2],inactive
same,Potency,[3],inactive
same,Potency,[4],inactive
same,Potency,[7],inactive
same,Potency,[8],inactive
same,Potency,[9],inactive
same,Potency,[11],inactive
same,Potency,[12],inactive
same,max response,[13],-19.7%
same,Potency,[14],inactive
same,Potency,[19],inactive
same,Potency,[15],inactive
same,Potency,[16],inactive
same,Potency,[17],inactive
O=C(O)c1cc(Cl)cc(Cl)c1O,Potency,[1],inactive
same,Potency,[2],inactive
same,Potency,[3],inactive
same,outcome,[20],inactive
same,Potency,[5],inactive
same,"activity change, positive = activation",[6],0.37%
same,Potency,[7],inactive
same,Potency,[8],inactive
same,Potency,[18],inactive
same,Potency,[9],inactive
same,Potency,[10],inactive
same,Potency,[11],inactive
same,Potency,[12],inactive
same,max response,[13],-0.228%
same,Potency,[14],inactive
same,Potency,[19],inactive
same,Potency,[15],inactive
same,Potency,[16],inactive
same,Potency,[17],inactive
CCCCCCCC/C=C\CCCCCCCC(=O)OCCO,Potency,[1],inactive
same,Potency,[2],inactive
same,Potency,[3],inactive
same,outcome,[20],inactive
same,Potency,[4],inactive
same,Potency,[8],inactive
same,Potency,[18],inactive
same,Potency,[9],inactive
same,Potency,[10],inactive
same,Potency,[12],inactive
same,max response,[13],-0.425%
same,Potency,[19],inactive
same,Potency,[15],inactive
same,Potency,[17],inactive
CNC1CCCN(c2c(F)cc3c(=O)c(C(=O)O)cn(C4CC4)c3c2OC)C1 (stereo unspecified),Potency,[1],inactive
same,Potency,[2],inactive
same,Potency,[3],inactive
same,Potency,[4],inactive
same,Potency,[7],inactive
same,Potency,[8],inactive
same,Potency,[9],inactive
same,Potency,[10],inactive
same,Potency,[11],inactive
same,Potency,[12],inactive
same,max response,[13],-1.56%
same,Potency,[14],inactive
same,Potency,[19],inactive
same,Potency,[15],inactive
same,Potency,[16],inactive
CC(=O)NNC(C)=O,Potency,[1],inactive
same,Potency,[2],inactive
same,Potency,[3],inactive
same,Potency,[4],inactive
same,Potency,[5],inactive
same,"activity change, positive = activation",[6],2.66%
same,Potency,[7],inactive
same,Potency,[8],inactive
same,Potency,[18],inactive
same,Potency,[9],inactive
same,Potency,[10],inactive
same,Potency,[11],inactive
same,Potency,[12],inactive
same,max response,[13],0.186%
same,Potency,[14],inactive
same,Potency,[15],inactive
same,Potency,[16],inactive
Cc1ccc2c(c1)CCCN2,Potency,[1],inactive
same,Potency,[2],inactive
same,Potency,[3],inactive
same,Potency,[4],inactive
same,Potency,[7],inactive
same,Potency,[8],inactive
same,Potency,[18],inactive
same,Potency,[10],inactive
same,Potency,[11],inactive
same,Potency,[12],inactive
same,max response,[13],1.39%
same,Potency,[14],inactive
same,Potency,[19],inactive
same,Potency,[15],inactive
same,Potency,[16],inactive
same,Potency,[17],inactive
O[C@@H](CNC[C@H](O)[C@H]1CCc2cc(F)ccc2O1)[C@@H]1CCc2cc(F)ccc2O1,Potency,[1],inactive
same,Potency,[2],23.9 µM (active)
same,Potency,[3],inactive
same,outcome,[20],inactive
same,"activity change, positive = activation",[6],-67.5% [at 42.5 µM]
same,Potency,[7],16.9 µM (active)
same,Potency,[8],19 µM (active)
same,Potency,[18],inactive
same,Potency,[10],26.8 µM (active)
same,Potency,[11],19 µM (active)
same,Potency,[12],21.3 µM (active)
same,Potency,[13],19 µM (active)
same,Potency,[14],26.8 µM (active)
same,Potency,[15],15.1 µM (active)
same,Potency,[16],10.7 µM (active)
same,Potency,[17],10.7 µM (active)
CC(=O)C(C)=O,Potency,[1],inactive
same,Potency,[2],inactive
same,Potency,[3],inactive
same,Potency,[4],inactive
same,Potency,[7],inactive
same,Potency,[8],inactive
same,Potency,[18],inactive
same,Potency,[9],inactive
same,Potency,[10],inactive
same,Potency,[11],inactive
same,Potency,[12],inactive
same,max response,[13],13.9%
same,Potency,[14],inactive
same,Potency,[19],inactive
same,Potency,[15],inactive
same,Potency,[16],inactive
CC(C)(C)NCC(O)COc1cccc2c1C[C@H](O)[C@H](O)C2 (stereo partly specified),Potency,[1],inactive
same,Potency,[2],inactive
same,Potency,[3],inactive
same,Potency,[4],inactive
same,Potency,[7],inactive
same,Potency,[8],inactive
same,Potency,[18],inactive
same,Potency,[9],inactive
same,Potency,[10],inactive
same,Potency,[11],inactive
same,Potency,[12],inactive
same,max response,[13],4.53%
same,Potency,[14],inactive
same,Potency,[19],inactive
same,Potency,[15],inactive
same,Potency,[16],inactive
O=C(Nc1ccc(C(=O)O)c(O)c1)c1ccccc1,Potency,[1],inactive
same,Potency,[2],inactive
same,Potency,[3],inactive
same,Potency,[4],inactive
same,Potency,[7],inactive
same,Potency,[8],inactive
same,Potency,[18],inactive
same,Potency,[9],inactive
same,Potency,[10],inactive
same,Potency,[11],inactive
same,Potency,[12],inactive
same,max response,[13],8.29%
same,Potency,[19],inactive
same,Potency,[15],inactive
same,Potency,[16],inactive
CC(C)c1ccc(C(=O)N=C(N)N)cc1S(C)(=O)=O,Potency,[1],inactive
same,Potency,[2],inactive
same,Potency,[3],inactive
same,Potency,[4],inactive
same,Potency,[7],inactive
same,Potency,[8],inactive
same,Potency,[18],inactive
same,Potency,[9],inactive
same,Potency,[11],inactive
same,Potency,[12],inactive
same,max response,[13],18.4%
same,Potency,[14],inactive
same,Potency,[19],inactive
same,Potency,[15],inactive
same,Potency,[16],inactive
same,Potency,[17],inactive
